The nature of experiment [1]: NCI Yeast Anticancer Drug Screen. Data for the rad50 strain (AID 155).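 Further: 0% = growth of vehicle-only cultures of the same strain.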 The conditions noted are these: S. cerevisiae rad50 strain growth inhibition; at 50.0 µM; stronger effect = higher value. Summed up:
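Compounds were tested on a yeast strain with an engineered DNA damage repair alteration; the reported value is growth inhibition normalised to vehicle treatment.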

The nature of experiment [2]: NCI Yeast Anticancer Drug Screen. Data for the mec2-1 strain (AID 157). The conditions noted are these: S. cerevisiae mec2-1 strain, at 50.0 µM, stronger effect = higher value. Summed up: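 Test agents were screened against the mec2-1 yeast strain, with defined DNA repair or cell cycle alteration. Growth was scored as inhibition against vehicle-only controls.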
The nature of experiment [3]: NCI Yeast Anticancer Drug Screen. Data for the sgs1 mgt1 strain (AID 161).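 Further: 0% = growth of cultures given vehicle only.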 The conditions noted are these: S. cerevisiae sgs1 mgt1 strain, at 50.0 µM, stronger effect = higher value. Summed up:
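Read-out: growth inhibition vs vehicle controls. Cells: mutant yeast strain deficient in DNA damage repair.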

Experiment [4] is described as follows: NCI Yeast Anticancer Drug Screen. Data for the cln2 rad14 strain (AID 165).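 Further: 0% = growth equal to vehicle treated cultures.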 The conditions noted are these: S. cerevisiae cln2 rad14 strain, at 50.0 µM, stronger effect = higher value. In short, it runs like this: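 Growth of compound-exposed yeast (cln2 rad14 genotype) measured and expressed as inhibition relative to vehicle.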
Experiment [5] can be described thus: NCI Yeast Anticancer Drug Screen. Data for the bub3 strain (AID 167). The conditions noted are these: S. cerevisiae bub3 mutant strain, at 50.0 µM, stronger effect = higher value. Summed up:
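Growth of a checkpoint-deficient yeast mutant is measured after compound exposure. Values represent inhibition relative to vehicle.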

A short description of experiment [6]: NCI Yeast Anticancer Drug Screen. Data for the mlh1 rad18 strain (AID 175). The conditions noted are these: S. cerevisiae mlh1 rad18 strain growth inhibition; at 50.0 µM; stronger effect = higher value. In short, it runs like this:
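In this whole-cell yeast screen, a strain with altered DNA damage repair is challenged with compound, and its growth is measured against matched vehicle-treated controls.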

The panel holds about 79,000 compounds, 15% with a hit somewhere; the sample as a whole holds those more often. Unmarked numbers belong to inactive results. Activity calls are given as the source filed them. No stated cut-off is given here; in the data, active means growth inhibition above about 70%; inactive means the rest.

As for `C=C1C(=O)OC2CC(C)C3CC(OCCCl)OC(OCCCl)C3(C)CC12` (stereo unspecified), the growth inhibition in experiment [1] is 13.8%; in experiment [2], 7.65%; in experiment [3], -3.05%; in experiment [4] it was 7.25%; in experiment [5], 5.65%; in experiment [6] it was -6.2%.

Turning to `CCOC(=O)/C=C/C(=O)O.[Cu+2]`, the growth inhibition in experiment [1] is 5.2%; in experiment [2] it was -14.3%; in experiment [3], -4%; in experiment [4], -13.7%; in experiment [5] it was -17.2%; in experiment [6] it was 11.9%.

Turning to `CN=NNc1ccc(C#N)cc1`, the growth inhibition in experiment [1] was 7.3%; in experiment [2] it was 1.4%; in experiment [3] it was -1.85%; in experiment [4], -14.1%; in experiment [5], -6.65%; in experiment [6], 5.5%.

Regarding `CN(C)CC1CN(C)CC(CN(C)C)C1(O)C(C(=O)N(C)C)c1ccccc1` (stereo unspecified), the growth inhibition was 75.2% (active) in experiment [1]; 50% in experiment [2]; 65.2% in experiment [3]; 36.4% in experiment [4]; 49.7% in experiment [5]; 62.2% in experiment [6].

As to `CCOC(=O)/C=C1\CCCC12OCCO2`, the growth inhibition is 29.2% in experiment [1]; -3.65% in experiment [2]; 3.1% in experiment [3]; 19.2% in experiment [4]; -5.75% in experiment [5]; -6.1% in experiment [6].

On to `O=C(O)[C@@H]1OCCOCCO[C@@H](C(=O)O)[C@H](C(=O)O)OCCOCCO[C@H]1C(=O)O`, for which the growth inhibition in experiment [1] is 14.7%; in experiment [2], 0.05%; in experiment [3], -8.05%; in experiment [4], 14.4%; in experiment [5], 2.25%; in experiment [6] it was -6.4%.

Turning to `O=c1c2cccnc2[nH]c2ccc3scnc3c12`, the growth inhibition in experiment [1] is -8.85%; in experiment [2], -11.3%; in experiment [3], -3.75%; in experiment [4], 22.2%; in experiment [5], -20.1%; in experiment [6] it was 40.7%.

Consider `O=C1/C(=C/c2ccccc2)CCc2ccc([N+](=O)[O-])cc21`, for which the growth inhibition in experiment [1] was -2.9%; in experiment [2], -1.85%; in experiment [3], 8.25%; in experiment [4], 4.1%; in experiment [5], 0.95%; in experiment [6] it was -26.4%.

On to `CC1(C)CCCC/C1=N\NC(N)=O`, for which the growth inhibition in experiment [1] was -12.6%; in experiment [2], -20.4%; in experiment [3], -8%; in experiment [4], -6.15%; in experiment [5], -9.6%; in experiment [6], -14.8%.

In the case of `O=C(O)CO.[NH2-].[NH2-].[Pt+2]`, the growth inhibition in experiment [1] is -10.1%; in experiment [2], -17.8%; in experiment [3] it was -4.85%; in experiment [4], -14.9%; in experiment [5], -20.2%; in experiment [6], -18.2%.

Take `COc1ccc(S(=O)(=O)N/N=C\c2cc(I)cc(I)c2O)cc1`: the growth inhibition in experiment [1] is 27.9%; in experiment [2], 7.9%; in experiment [3], 25.2%; in experiment [4], 14.6%; in experiment [5], -1.8%; in experiment [6] it was 5.1%.

`CCOC(=O)/C=C1\CONC(c2ccc(OC)cc2)=N1`: the growth inhibition in experiment [1] is -9.1%; in experiment [2] it was -5.3%; in experiment [3], -12.4%; in experiment [4] it was -19.2%; in experiment [5], 3.4%; in experiment [6] it was 2%.

In the case of `C=CCNC(=O)CS(=O)(=O)c1ccc(C)cc1`, the growth inhibition in experiment [1] is 0.1%; in experiment [2] it was -10.3%; in experiment [3], -0.35%; in experiment [4], 15.3%; in experiment [5], 3.05%; in experiment [6], 10.6%.

For the compound `O=C(Nc1cc(S(=O)(=O)O)cc2cc(S(=O)(=O)O)c(N=Nc3cc(Nc4nc(Cl)nc(Nc5ccc(S(=O)(=O)O)cc5)n4)ccc3S(=O)(=O)O)c(O)c12)c1ccccc1`, the growth inhibition was 17.9% in experiment [1]; -10.1% in experiment [2]; 10.8% in experiment [3]; 3.5% in experiment [4]; 0.05% in experiment [5]; 25.2% in experiment [6].

Turning to `Cc1ccc(N2C(=O)/C(=C3\Sc4c(nc(C)n(C)c4=O)N3c3ccccc3)SC2=S)cc1`, the growth inhibition in experiment [1] was -20.9%; in experiment [2], -31.4%; in experiment [3], -7.3%; in experiment [4] it was -58.5%; in experiment [5], -32.5%; in experiment [6] it was -26.8%.

Turning to `CC1CCCc2c(CC3CC(=O)NC(=O)C3)nc(N)nc21` (stereo unspecified), the growth inhibition in experiment [1] was 6.75%; in experiment [2], 5.25%; in experiment [3], -18.8%; in experiment [4] it was -7.85%; in experiment [5], -4.7%; in experiment [6], -23.4%.

`Cc1c(-c2ccccc2)nc(N(C)C)oc1=O`: the growth inhibition in experiment [1] was 19%; in experiment [2] it was -5.05%; in experiment [3], -6.8%; in experiment [4], -9%; in experiment [5] it was -16.2%; in experiment [6], -7.8%.

In the case of `C1OC[C@@H]([C@H]2COCO2)O1`, the growth inhibition is -15.4% in experiment [1]; -11.4% in experiment [2]; -7% in experiment [3]; -0.8% in experiment [4]; 1.95% in experiment [5]; -11.7% in experiment [6].

Take `CCC1CCC(CC)C1OC(C)=O` (stereo unspecified): the growth inhibition is -31.1% in experiment [1]; -27.7% in experiment [2]; -12.3% in experiment [3]; -26.4% in experiment [4]; -28.7% in experiment [5]; -21.6% in experiment [6].

Consider `CCN(CC)CCOC(=O)c1ccc(N=Nc2cc(C(=O)O)ccc2O)cc1`, for which the growth inhibition is 14.8% in experiment [1]; -6.3% in experiment [2]; 4.1% in experiment [3]; -6.55% in experiment [4]; -0.8% in experiment [5]; -12.5% in experiment [6].

With `CC#CCC1CCC(OCC)=CC1=O` (stereo unspecified), the growth inhibition in experiment [1] is 10.4%; in experiment [2], 9.25%; in experiment [3] it was 12.2%; in experiment [4] it was -20%; in experiment [5], 5.9%; in experiment [6], 17.1%.

Source of the values: PubChem BioAssay (NCI).
